# The panel holds about 83,000 compounds, 20% with a hit somewhere; the sample as a whole holds those more often.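 Activity criterion: percent growth below 10, measured after cells in 96-well plates were exposed to a single compound concentration for 48 hours.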 Unmarked numbers belong to inactive results. Calls of active or inactive are those of the source.
# Tested on: UACC-62 melanoma
# Test: NCI-60 one-dose screen, 48 h (100 = growth as untreated, 0 = no growth, -100 = all killed)
# Settings: 10 µM unless noted
row,Compound,growth
1,O=C(COc1cccc(/C=C2\Oc3ccccc3C2=O)c1)c1ccc([N+](=O)[O-])cc1,72.2%
2,CC[C@]12C=CCN3CC[C@@]4(c5ccc(OC)cc5N(C)[C@H]4[C@@](O)(C(=O)OC)[C@@H]1OC(=O)CCC(=O)N[C@H](Cc1c[nH]c4ccccc14)C(=O)OC)[C@@H]32,-61.1% [100 µM] (active)
3,C=C(C)[C@@H]1CC[C@]2(C(N)=O)CC[C@]3(C)[C@H](CC[C@@H]4[C@@]5(C)C/C(=C/c6cccnc6)[C@H](O)C(C)(C)[C@@H]5CC[C@]43C)[C@@H]12,24.8% [100 µM]
4,CSc1nc2sc3cc(Cl)c(Cl)cc3n2c(=N)c1C#N,82.2%
5,COc1ccc(/C=C2\N=C(Nc3ccccc3)N(NC(=O)c3ccccn3)C2=O)cc1,86.2%
6,O=C(NCCCNC(=O)OCc1ccc2cccc(O)c2n1)OCc1ccc2cccc(O)c2n1,39.6%
7,COc1cc(C(=O)/C=C/c2c(-c3ccc(F)cc3)nc3sccn23)cc(OC)c1OC,23.3%
8,CCCCCCCCCCCCNC(=S)N/N=C/c1ccccc1O,77.7%
9,CCCc1cc2cc(-n3nc(C)c4c3CC(C)(C)CC4=O)cc(NC3CCSCC3)c2c(=O)[nH]1,53.2%
10,COc1ccc(-c2cc(-c3ccc(OC)c(OC)c3)nc(SCCCCCC(=O)NO)n2)cc1,24%
11,CCC(C)[C@H](NC(=O)NC(=O)NC(=O)CI)C(=O)OC (stereo partly drawn),88.9%
12,CCN(CC)c1ccc(/C=C/c2ccc3cc(C)ccc3[n+]2CC)cc1,1.47% (active)
13,N/C(=N\c1nc2ccccc2[nH]1)NC(=O)Cc1cccc2ccccc12,81.8%
14,CC1(C)CC[C@]2(C(N)=O)CC[C@]3(C)C(=CC[C@@H]4[C@@]5(C)C/C(=C/c6ccncc6)C(=O)C(C)(C)[C@@H]5CC[C@]43C)[C@@H]2C1,-79.7% [100 µM] (active)
15,Cc1ccc(C2=C/C(=C/c3ccc(Br)cc3)C(=O)N2CCc2ccc(S(N)(=O)=O)cc2)cc1,78.7%
16,Cc1ccc(NCCN2CCCCC2)c2c(=O)c3ccccc3sc12,-2.99% (active)
17,CC1(C)CC(=O)c2c(ccc(C(=O)C[C@@H](N)CO)c2N)O1,-9.38% (active)

row,Compound,growth
1,CCCCC1COc2cccc3c2N1C=C/C3=C\C(=O)n1ccc2ccccc21 (stereo not drawn),56.3%
2,CC(C)CSc1ncnc2nc[nH]c12,84.8%
3,CC1(C)CC[C@]2(C(=O)O)CC[C@]3(C)C(=CC[C@@H]4[C@@]5(C)C/C(=C/c6cccnc6)[C@H](O)C(C)(C)[C@@H]5CC[C@]43C)[C@@H]2C1,-56% [100 µM] (active)
4,COc1ccc(C=C2c3ccccc3-c3ccccc32)cc1,23.6%
5,C#C[C@]1(O)CC[C@H]2[C@@H]3CC=C4c5nc(Nc6ccc(OC)cc6OC)sc5CC[C@]4(C)[C@H]3CC[C@@]21C,-36.8% (active)
6,CCOC(=O)c1nn(C2CCCCO2)c2ccc(NC(=O)CSc3nc4ccccc4c(=O)[nH]3)cc12 (stereo not drawn),94.5%
7,O=c1[nH]cnc2c1ccn2C1OC(CO)C(O)C1O (stereo not drawn),73.3%
8,CCOC(=O)C(=Cc1ccccc1[N+](=O)[O-])C(=O)OCC,32.3%
9,Cc1cc(C)c(S(=O)(=O)/N=c2/n(-c3ccccc3)nc3n2CCN3C2=NCCN2)c(C)c1,88.8%
10,COC(=O)c1cc2c(=O)[nH]cc3c2c(n1)CCC3,107%
11,Cn1cc(-c2noc(C(=O)c3cn(C)c4ncccc34)n2)c2ccccc21,91.8%
12,O=c1cc(-c2ccccc2)oc2cc(OCc3cn(Cc4ccc(F)cc4)nn3)cc(O)c12,53.2% [100 µM]
13,Cc1ccc(Cn2c(O)c(N=NC(=O)c3ccc(S(N)(=O)=O)cc3)c3ccccc32)cc1,86.7%
14,CC[C@]12C=CCN3CC[C@@]4(c5ccc(OC)cc5N(C)[C@H]4[C@@](O)(C(=O)OC)[C@@H]1OC(=O)CCC(=O)O[C@H]1CC[C@H]4[C@@H]5CCC6=CC(=O)CC[C@@H]6[C@H]5CC[C@]14C)[C@@H]32,-53.8% [100 µM] (active)
15,CCC(Br)(CC)C(=O)c1ccc(OCC(=O)O)c(Cl)c1Cl,87.4%
16,Oc1c(CNCCNCc2cc(Cl)cc(Cc3ccccc3)c2O)cc(Cl)cc1Cc1ccccc1,-11.5% (active)

# — PubChem BioAssay (NCI)
